Binding signal data for 112 sequences are collected here from PMC10668032, “Altered binding affinity of SIX1-Q177R correlates with enhanced WNT5A and WNT pathway effector expression in Wilms tumor”.

The full ranking holds about 33,000 sequences; the median of “e-score” is about -0.05, and the highest 2% start at about 0.38. Many of the other results were omitted from the sample, so the highest values are more common in it than they were.

The target in this test is T1, SIX1-Q177R homeodomain (human, UniProt Q15475 108-198, Q177R).
T1 sequence: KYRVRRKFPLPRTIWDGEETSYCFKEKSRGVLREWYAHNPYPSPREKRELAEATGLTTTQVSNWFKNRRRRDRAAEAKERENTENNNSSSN
Nature of the test: universal protein binding microarray; Universal all-10-mer PBM (8x60K, AMADID 030236), 300 nM GST-tagged protein, Alexa Fluor 488 anti-GST; buffer, salt, pH and temperature not stated (as in Berger); high values mean tight binding. The conditions noted are these: protein: ivt; tags: N-terminal GST; dsDNA, one strand shown. The method in brief:
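Binding of GST-tagged homeodomains is given as 8-mer E-scores from the Universal PBM Analysis Suite. The proteins were produced by in vitro transcription/translation, quantified by anti-GST western blot against a recombinant GST standard curve, and applied in duplicate at 300 nM final concentration to universal 'all 10-mer' protein binding microarrays (8×60K format).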
CTGGTACA: the binding signal worked out at 0.21 ± 0.0391 E-score. For CACCCTTA the value was 0.263 ± 0.0167 E-score. In the case of CACTATAA, the binding signal came to 0.253 ± 0.0572 E-score. For ACACCACC the value was 0.4809 ± 0.000976 E-score. For ACCGTGCC, the binding signal came out at 0.179 ± 0.0325 E-score. Regarding TGGAAACA, the binding signal was 0.223 ± 0.0152 E-score. For CACACTCC the value was 0.291 ± 0.0144 E-score. For CCCCGAAC the value was 0.181 ± 0.00559 E-score; for AAAAGTGT, 0.274 ± 0.0858 E-score.

CCACTGGA: the binding signal is 0.206 ± 0.0185 E-score.

For the sequence GGGTTTTA, the binding signal came out at 0.163 ± 0.0227 E-score. Turning to CTGAGCAC, the binding signal is 0.254 ± 0.0174 E-score. Regarding GTATCAGA, the binding signal turned out to be 0.284 ± 0.0131 E-score. Consider GGTCACAC, for which the binding signal worked out at 0.384 ± 0.0098 E-score.

Regarding ACCTTACC, the binding signal is 0.155 ± 0.0397 E-score. On to CCCCCCCC, for which the binding signal was found to be 0.188 ± 0.0377 E-score. For CACCCCCG, the binding signal stood at 0.325 ± 0.0496 E-score. Turning to AAGAGTGT, the binding signal amounted to 0.363 ± 0.0349 E-score. For AAACCCCT, the binding signal is 0.178 ± 0.0353 E-score. For AGCGCGGG the value was 0.2629 ± 0.0007 E-score; for ACCGTGTA, 0.4376 ± 0.00046 E-score.

Turning to ACCCTGAA, the binding signal is 0.21 ± 0.0501 E-score. For ACTGTGCA the value was 0.195 ± 0.0266 E-score; for GTGTGTAA, 0.337 ± 0.0168 E-score; for CCCCACGA, 0.1526 ± 0.000735 E-score.

On to CAGTACCG, for which the binding signal stood at 0.185 ± 0.0235 E-score. On to ACTCCCCA, for which the binding signal was found to be 0.163 ± 0.025 E-score. AACACGGC: the binding signal was 0.35 ± 0.00429 E-score. With TCCTAGGA, the binding signal turned out to be 0.22 ± 0.0107 E-score. Take AATGGGGT: the binding signal was 0.246 ± 0.0257 E-score. As for TGTCTAAA, the binding signal was 0.199 ± 0.0261 E-score.

Regarding CTAAGACA, the binding signal stood at 0.2225 ± 0.00145 E-score. Consider CACTACAC, for which the binding signal came out at 0.443 ± 0.00461 E-score.

Turning to GTGTATTA, the binding signal turned out to be 0.401 ± 0.0189 E-score. On to CACACCGC, for which the binding signal is 0.412 ± 0.0184 E-score. For the sequence GACCCCCC, the binding signal stood at 0.248 ± 0.0557 E-score. As for AGCGTGTG, the binding signal was determined as 0.281 ± 0.00182 E-score. For the sequence GATACCTA, the binding signal was found to be 0.3275 ± 0.000891 E-score.

On to ACACTATC, for which the binding signal was determined as 0.342 ± 0.0149 E-score. Consider AGTTGGGG, for which the binding signal is 0.16 ± 0.00841 E-score. For CGCCGACA the value was 0.209 ± 0.0201 E-score. For CACGGTAC the value was 0.186 ± 0.0635 E-score. As for AAGCACCA, the binding signal came out at 0.24 ± 0.00412 E-score. For the sequence GTACACGA, the binding signal came out at 0.4189 ± 0.00327 E-score. Regarding ACACATAG, the binding signal is 0.155 ± 0.0872 E-score. Turning to ACCATGAA, the binding signal amounted to 0.1618 ± 0.00147 E-score. As to ACACTAGG, the binding signal is 0.381 ± 0.0153 E-score. For ATGTAACA the value was 0.2716 ± 0.000905 E-score; for CAAGCGTG, 0.165 ± 0.0253 E-score; for AACCGGTG, 0.299 ± 0.0429 E-score. Turning to CGGTGTGA, the binding signal was found to be 0.434 ± 0.0168 E-score.

Turning to AAGTGTAC, the binding signal is 0.391 ± 0.0232 E-score. Consider ACTTACCC, for which the binding signal stood at 0.186 ± 0.0205 E-score. Turning to TACCGACA, the binding signal came out at 0.166 ± 0.00446 E-score. ACGACACC: the binding signal is 0.487 ± 0.00563 E-score. As for ACACGCGT, the binding signal came out at 0.402 ± 0.0109 E-score.

CGCCACAC: the binding signal was found to be 0.314 ± 0.0118 E-score. CACACGAC: the binding signal is 0.237 ± 0.00357 E-score.

On to AAAGTGTT, for which the binding signal was determined as 0.285 ± 0.0563 E-score. In the case of TGTGAACA, the binding signal worked out at 0.327 ± 0.0228 E-score. Turning to CCAACTAC, the binding signal is 0.151 ± 0.00402 E-score. As for CACCAACG, the binding signal was 0.335 ± 0.0249 E-score. In the case of CCGACTCC, the binding signal came out at 0.159 ± 0.044 E-score.

On to CGAATGAC, for which the binding signal was 0.198 ± 0.0214 E-score. CAAGTGTC: the binding signal was 0.379 ± 0.0101 E-score. With CCCTCGAC, the binding signal stood at 0.176 ± 0.00448 E-score.

Consider ACACTGCC, for which the binding signal turned out to be 0.429 ± 0.0024 E-score.

For GGTGTAAC, the binding signal amounted to 0.482 ± 0.00603 E-score. On to CGGCTGAC, for which the binding signal is 0.174 ± 0.0351 E-score. Take CGGGTCAA: the binding signal was 0.2 ± 0.04 E-score. As for CCTATCAC, the binding signal worked out at 0.173 ± 0.0477 E-score.

With AGTGTGGC, the binding signal came out at 0.193 ± 0.0161 E-score. As to CGACACGC, the binding signal came out at 0.424 ± 0.0203 E-score.

Turning to ATTCGACA, the binding signal stood at 0.163 ± 0.00531 E-score.

In the case of GCTTACAC, the binding signal amounted to 0.437 ± 0.0203 E-score. Turning to AACACCAT, the binding signal came to 0.457 ± 0.0053 E-score. On to CACTTAGC, for which the binding signal stood at 0.179 ± 0.029 E-score. Turning to ACCCTCCC, the binding signal worked out at 0.211 ± 0.0163 E-score. For CACCAATA, the binding signal is 0.276 ± 0.0342 E-score.

For the sequence GTACACTA, the binding signal was determined as 0.432 ± 0.0136 E-score. For CACTTATG the value was 0.161 ± 0.0539 E-score. For ACACACTA the value was 0.267 ± 0.012 E-score; for CACCCTAA, 0.3263 ± 0.00228 E-score. Take ACCCGCGA: the binding signal turned out to be 0.239 ± 0.0203 E-score. For GATCCCAC, the binding signal amounted to 0.24 ± 0.0253 E-score.

For AGTTACAC, the binding signal amounted to 0.449 ± 0.0313 E-score. Turning to ACACGTTA, the binding signal was found to be 0.297 ± 0.0383 E-score. With ACACGATG, the binding signal amounted to 0.3915 ± 0.00105 E-score. On to AGTGGTGC, for which the binding signal came out at 0.2454 ± 0.00132 E-score. For CCGTGTGC the value was 0.215 ± 0.0507 E-score; for CACGCTCA, 0.155 ± 0.038 E-score; for AACCCCGC, 0.194 ± 0.0341 E-score. On to CGCAATAC, for which the binding signal is 0.276 ± 0.0226 E-score. Turning to CCGCACAC, the binding signal stood at 0.303 ± 0.0285 E-score. Consider GAGTCATA, for which the binding signal is 0.184 ± 0.0258 E-score.

Regarding CCAGTGTA, the binding signal came out at 0.43 ± 0.0046 E-score. Regarding AACACGGG, the binding signal came out at 0.432 ± 0.00733 E-score.

Turning to ACCCCCGG, the binding signal stood at 0.305 ± 0.0423 E-score. In the case of CACCAACA, the binding signal came to 0.377 ± 0.0268 E-score.

Turning to ATACCTAC, the binding signal stood at 0.224 ± 0.0121 E-score. Take CACGGCCC: the binding signal came out at 0.215 ± 0.0365 E-score. In the case of ACCTAACA, the binding signal was 0.203 ± 0.0209 E-score. Take GATACACA: the binding signal is 0.191 ± 0.024 E-score. Regarding TGGGTACA, the binding signal is 0.29 ± 0.00578 E-score. Turning to CCGTGCGA, the binding signal worked out at 0.155 ± 0.0514 E-score.

On to CACGAGCA, for which the binding signal is 0.242 ± 0.0191 E-score. ACTGGTGC: the binding signal is 0.297 ± 0.00607 E-score. With CCGGACGA, the binding signal amounted to 0.185 ± 0.0376 E-score. For ACTGCGTG the value was 0.29 ± 0.0171 E-score. In the case of GTTTCACA, the binding signal came out at 0.161 ± 0.0356 E-score. For CACCGCCA, the binding signal stood at 0.291 ± 0.0119 E-score. As for CACCTCGG, the binding signal was determined as 0.269 ± 0.00615 E-score.
